A number with no mark means an inactive call. Active and inactive are the calls of the source. No rule for the calls is given here.

The nature of this test: cell-free Rh123 fluorescence quenching read-out – biochemical, dry powder samples, uHTS hits, counter-screen for mtPTP inhibitor project, dose response (AID 743361). The settings on record: Rhodamine 123 fluorescence quenching counterscreen.
Regarding `O=C(Nc1cc(Cl)cc(Cl)c1)c1cc(-c2cccc(O)c2)on1`, the IC50 (commonly the midpoint of a concentration-inhibition curve) is above 100 µM.
Consider `COc1ccc(Cl)cc1S(=O)(=O)Nc1ccc(CN2CCN(C)CC2)cc1`, for which the IC50 was above 100 µM.
`O=C(Nc1ccc(CN2CCCCC2)cc1)c1cc(Cl)cc(OCc2ccccc2)c1`: the IC50 is 26.9 µM (active).
The same measure for `CN1CCN(CCc2ccc(NS(=O)(=O)c3cc(Cl)cc(Cl)c3)cc2)CC1`: above 100 µM; for `COc1ccc(Cl)cc1C(=O)Nc1ccc(N(C)C)cc1`: above 100 µM; for `O=S(=O)(Nc1ccc(CN2CCCCC2)cc1)c1cccc(Cl)c1`: above 100 µM.
For `COc1ccccc1C(=O)Nc1ccc(CN2CCCCC2)cc1`, the IC50 was above 100 µM.
The same measure for `COc1ccc(Cl)cc1C(=O)Nc1ccc(CCN2CCN(C)CC2)cc1`: above 100 µM; for `O=S(=O)(Nc1ccc(CN2CCCCC2)cc1)c1ccc(F)c(Cl)c1`: above 100 µM.
For the molecule `CN1CCN(CCc2ccc(NS(=O)(=O)c3cccc(Cl)c3)cc2)CC1`, the IC50 is above 100 µM.
As for `COc1ccc(Cl)cc1C(=O)Nc1ccc(CCN2CCCCC2)cc1`, the figure is above 100 µM; as for `COc1ccc(Cl)c(C(=O)Nc2ccc(CN3CCCCC3)cc2)c1`, above 100 µM.
The same measure for `CN1CCN(c2ccc(NC(=O)c3ccc(OCc4ccccc4)cc3)cc2)CC1`: above 100 µM.
Regarding `Cc1cc(NC(=O)c2ccc(-n3cnnc3)cc2)no1`, the IC50 is above 100 µM.
`O=C(Nc1cc(Cl)ccc1F)c1cc(-c2cccc(O)c2)on1`: the IC50 was above 100 µM.
As for `COc1ccc(Cl)cc1C(=O)Nc1ccc(N2CCN(C)CC2)cc1`, the figure is above 100 µM.
The same measure for `COc1ccc(Cl)c(C(=O)Nc2ccc(CCN3CCN(C)CC3)cc2)c1`: above 100 µM.
As for `COc1ccc(Cl)cc1C(=O)Nc1ccc(CN2CCNCC2)cc1`, the figure is above 100 µM.
Turning to `CN1CCN(c2ccc(Cl)cc2NC(=O)/C=C/c2cccc(F)c2)CC1`, the IC50 is above 100 µM.
Regarding `COc1ccc(Cl)cc1C(=O)Nc1ccc(N2CCOCC2)cc1`, the IC50 is above 100 µM.
As for `Cc1ccc(-c2cc(C(=O)Nc3cccc(Cl)c3)no2)cc1`, the figure is above 100 µM.
As for `CN1CCN(Cc2ccc(NS(=O)(=O)c3cc(Cl)cc(Cl)c3)cc2)CC1`, the figure is above 100 µM; as for `Cc1ccc(NC(=O)c2cc(-c3cccc(O)c3)on2)cc1Cl`, above 100 µM; as for `O=S(=O)(Nc1ccc(CCN2CCCCC2)cc1)c1cc(Cl)cc(Cl)c1`, above 100 µM.
The same measure for `CN1CCN(Cc2ccc(NS(=O)(=O)c3ccc(F)c(Cl)c3)cc2)CC1`: above 100 µM.
As to `O=C(Nc1cccc(Cl)c1Cl)c1cc(-c2cccc(O)c2)on1`, the IC50 was above 100 µM.
As for `CN1CCN(c2ccc(NS(=O)(=O)c3ccc(F)c(Cl)c3)cc2)CC1`, the figure is above 100 µM.
As for `CCN(CC)c1ccc(NC(=O)c2ccc(OC)c(Cl)c2)cc1`, the figure is above 100 µM.
As for `CCN(C(=O)c1cc(Cl)ccc1OC)c1ccccc1`, the figure is above 100 µM; as for `CC1(C)CCN(CCCC(=O)c2ccc(Br)cc2)CC1`, above 100 µM; as for `COc1ccc(Cl)cc1S(=O)(=O)Nc1ccc(CN2CCCCC2)cc1`, above 100 µM.

The record behind these values is PubChem BioAssay AID743361 (Molecular Libraries Program, Specialized Chemistry Center, …, 2014).
